Each structure is given as a SMILES string. Activity calls are given as the source filed them. Unless noted, no rule for the calls is given here.

Assay [1] can be described thus: compounds binding Alexa647 anti-His antibody – biochemical, small-molecule microarray, 635 nm fluorescence, artefact control for SMM control protein annotation, primary screen (AID 1128).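 Also: score merges feature fluorescence with signal-to-noise for each printed compound spot.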 Conditions: higher = more signal.
Assay [2] relates to Human papillomavirus type 1a E7 protein (residues 1-88). Nature of the assay: HPV1a E7 small-molecule binders, primary screen, biochemical, small-molecule microarray, residues 1-88, 635 nm (AID 1129). Particulars: small-molecule microarray binding, fluorescence 635 nm; higher = more signal.
The target of assay [3] is Focal adhesion kinase 1 (Homo sapiens) (UniProt Q05397). Briefly: PTK2 protein binding on printed compound slides – biochemical, small-molecule microarray, 635/667 nm fluorescence, BSA, DTT, primary screen (AID 1130).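 Also: composite of spot emission at 667 nm and signal to noise over triplicate slides.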 Particulars: 635 nm fluorescence, higher = more signal.
Sequence of Focal adhesion kinase 1 (Homo sapiens) (Q05397 whole entry, looked up): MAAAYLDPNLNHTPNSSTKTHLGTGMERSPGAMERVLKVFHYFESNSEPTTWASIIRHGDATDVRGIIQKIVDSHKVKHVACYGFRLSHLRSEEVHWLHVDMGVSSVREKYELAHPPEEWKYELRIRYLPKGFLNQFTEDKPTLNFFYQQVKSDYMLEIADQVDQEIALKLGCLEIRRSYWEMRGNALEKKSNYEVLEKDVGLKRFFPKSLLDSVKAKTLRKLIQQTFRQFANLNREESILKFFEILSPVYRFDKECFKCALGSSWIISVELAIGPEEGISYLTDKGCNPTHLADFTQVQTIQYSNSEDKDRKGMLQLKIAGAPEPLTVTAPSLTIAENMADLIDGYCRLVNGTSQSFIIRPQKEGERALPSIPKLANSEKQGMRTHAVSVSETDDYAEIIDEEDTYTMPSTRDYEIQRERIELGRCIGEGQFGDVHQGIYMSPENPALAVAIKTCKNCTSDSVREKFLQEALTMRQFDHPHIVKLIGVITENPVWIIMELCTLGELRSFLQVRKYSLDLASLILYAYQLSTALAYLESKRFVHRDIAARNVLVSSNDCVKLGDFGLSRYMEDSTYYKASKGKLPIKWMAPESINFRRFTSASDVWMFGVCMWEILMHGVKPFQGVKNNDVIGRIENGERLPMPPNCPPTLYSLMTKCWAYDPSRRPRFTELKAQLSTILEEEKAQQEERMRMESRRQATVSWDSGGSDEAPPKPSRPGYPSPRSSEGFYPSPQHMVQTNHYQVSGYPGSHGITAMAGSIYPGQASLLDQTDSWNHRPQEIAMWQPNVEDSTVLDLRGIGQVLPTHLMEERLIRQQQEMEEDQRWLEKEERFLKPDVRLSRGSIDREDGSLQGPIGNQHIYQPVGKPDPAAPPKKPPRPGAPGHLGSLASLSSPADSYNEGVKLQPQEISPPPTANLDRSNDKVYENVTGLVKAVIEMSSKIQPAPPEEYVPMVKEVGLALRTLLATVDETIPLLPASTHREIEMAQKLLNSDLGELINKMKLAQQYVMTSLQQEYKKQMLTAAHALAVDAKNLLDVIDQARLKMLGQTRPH
The test system of assay [4] is Fibrinogen (Alexa647-labelled). Briefly: Alexa647-fibrinogen binding to printed small molecules – biochemical, small-molecule microarray, 635/667 nm fluorescence, artefact control for SMM control-protein annotation, profiling panel (AID 1131).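 Also: z-score merges 667 nm fluorescence with per-spot signal-to-noise over triplicate slides.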 Conditions: fibrinogen-A647 binding fluorescence, higher = more signal.
For assay [5], the target named is Follistatin (Homo sapiens) (UniProt P19883). Briefly: FST protein binding to printed compounds – biochemical, small-molecule microarray, 635/667 nm fluorescence, primary screen (AID 1132). Particulars: 635 nm fluorescence, higher = more signal.
Sequence of Follistatin (Homo sapiens) (P19883 whole entry, looked up): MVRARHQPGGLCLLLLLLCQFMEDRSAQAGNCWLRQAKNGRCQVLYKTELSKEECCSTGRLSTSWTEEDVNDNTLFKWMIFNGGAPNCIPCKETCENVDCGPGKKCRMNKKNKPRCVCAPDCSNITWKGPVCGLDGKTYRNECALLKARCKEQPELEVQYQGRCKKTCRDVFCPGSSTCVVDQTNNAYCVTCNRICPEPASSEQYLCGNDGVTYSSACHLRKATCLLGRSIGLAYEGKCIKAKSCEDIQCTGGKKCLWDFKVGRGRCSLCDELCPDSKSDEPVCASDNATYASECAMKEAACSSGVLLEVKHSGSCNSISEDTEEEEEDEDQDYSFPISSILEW
Assay [6] addresses Fibroblast growth factor 2 (Homo sapiens) (UniProt P09038). Briefly: basic fibroblast growth factor binding to printed compounds – biochemical, small-molecule microarray, 635/667 nm fluorescence, primary screen (AID 1133). Conditions: FGF2, fluorescence 635/667, higher = more signal.
Assay [7] is described as follows: JC-1 mitochondrial potential readout, lung cancer cells – cell-based, A549, JC-1 fluorescence, basal, 24 h, 100 nL, profiling panel (AID 1138).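 Also: A549 lung adenocarcinoma cells under basal conditions with no added stimulus; test concentration not given here.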 Particulars: higher = more signal.
The test system of another assay is Lefty1. Briefly: Lefty1 protein binding to printed compounds – biochemical, small-molecule microarray, 635/667 nm fluorescence, primary screen (AID 1139). Particulars: fluorescence 635/667, higher = more signal.
Assay [8] deals with wheat germ agglutinin (Triticum aestivum), Alexa647-labelled. Nature of the assay: Alexa647-WGA lectin binding to printed small molecules – biochemical, small-molecule microarray, 635/667 nm fluorescence, artefact control for SMM control-protein annotation, profiling panel (AID 1140).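 Also: score merges 667 nm feature emission with signal to noise over triplicate slides.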 Particulars: WGA-A647 binding, 635 nm fluorescence, higher = more signal.
Assay [9] has as its target Luciferin 4-monooxygenase (Photinus pyralis) (UniProt P08659). Nature of the assay: inhibition of purified Photinus pyralis luciferase – biochemical, luminescence, purified enzyme, 2006 set, primary screen (AID 1141).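 Also: cell-free assay with purified firefly luciferase at 100 ng per well in PBS; test concentration not given here.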 Particulars: purified firefly luciferase, SteadyGlo luminescence, 30 min; higher = more signal, called active from +8 up or from −8 down.
The subject of assay [10] is Wnt5a (protein binding on small-molecule microarray). Nature of the assay: small molecules binding Wnt5a protein – biophysical, small-molecule microarray, 635/667 nm fluorescence, primary screen (AID 1142).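 Also: fluorescence read at 667 nm with signal to noise per printed feature.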 Particulars: 635 nm fluorescence, higher = more signal.
Assay [11] is described as follows: ATP-based viability of Huh7 replicon cells – cell-based, CellTiter-Glo luminescence, basal, 48 h, cytotoxicity control for HCV replication inhibitor project, primary screen (AID 1143).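 Also: Huh7 hepatoma cells carrying a hepatitis C replication reporter with no stimulus; test concentration not given here.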 Conditions: higher = more signal, called active from +8 up or from −8 down. (In antiviral work, replicon cells carry a viral genome segment that copies itself.)
Assay [12] can be described thus: Pseudomonas biofilm growth suppression – PAO1 strain, BacTiter-Glo luminescence, LB-PBS, primary screen (AID 1144). Particulars: P. aeruginosa PAO1 biofilm, 12 h, higher = more signal.
Assay [13] in a line: basal CRE-LacZ reporter activity in PC12 – cell-based, unstimulated, primary screen (AID 1145). Conditions: no forskolin, luminescence, 4.5 h, higher = more signal, called active from +8 up or from −8 down.
Assay [14] is described as follows: forskolin-driven CRE-LacZ activity in PC12 – cell-based, CRE-LacZ reporter, forskolin-stimulated, primary screen (AID 1146).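 Also: PC12 cells with 6xCRE LacZ reporter stimulated by forskolin 10 µM; beta-galactosidase reporter signal reflecting CREB driven transcription.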 Conditions: luminescence, 4.5 h, higher = more signal, called active from +8 up or from −8 down.
Assay [15] concerns the target Streptavidin (Streptomyces avidinii) (UniProt P22629). Nature of the assay: compounds binding control protein streptavidin – biophysical, small-molecule microarray, 635/667 nm fluorescence, artefact control for SMM compound annotation, primary screen (AID 1147).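 Also: signal reflects streptavidin binding to arrayed compounds as a control protein.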 Particulars: higher = more signal.
A short description of assay [16]: probe aInhba binding on compound microarray – biochemical, small-molecule microarray, 635/667 nm fluorescence, primary screen (AID 1148).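 Also: score merges 667nm spot fluorescence with signal-to-noise for antibody binding to printed compounds.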 Conditions: higher = more signal.
In assay [17] the target is Torsin-1A (Homo sapiens) (UniProt O14656). Briefly: TOR1A wild-type binding on microarray – cell lysate, small-molecule microarray, lysate, 635/667 nm, primary screen (AID 1149). Conditions: COS7 hTOR1A-WT lysate, 635 nm fluorescence, higher = more signal.
Sequence of Torsin-1A (Homo sapiens) (O14656 whole entry, looked up): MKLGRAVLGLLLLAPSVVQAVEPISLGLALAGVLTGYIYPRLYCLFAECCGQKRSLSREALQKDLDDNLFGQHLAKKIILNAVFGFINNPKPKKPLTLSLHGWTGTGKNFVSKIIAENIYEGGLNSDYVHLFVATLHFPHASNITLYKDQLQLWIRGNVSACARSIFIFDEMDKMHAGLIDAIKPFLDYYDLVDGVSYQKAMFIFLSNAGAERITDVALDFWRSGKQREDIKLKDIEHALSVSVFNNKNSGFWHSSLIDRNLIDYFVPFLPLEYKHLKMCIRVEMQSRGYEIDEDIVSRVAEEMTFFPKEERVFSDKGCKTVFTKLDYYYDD
Assay [18] shares this target. Briefly: torsin A mutant lysate binding on microarrays – cell lysate, small-molecule microarray, COS7 lysate, 635/667 nm fluorescence, primary screen (AID 1150).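 Also: score pools 667 nm emission and signal to noise measuring lysate protein binding.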 Conditions: COS7 hTOR1A mutant lysate, 635 nm fluorescence, higher = more signal.
Assay [19] relates to Sonic hedgehog protein (Shh). Nature of the assay: Sonic hedgehog microarray binding compounds – biochemical, small-molecule microarray, 635/667 nm fluorescence, primary screen (AID 1151).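 Also: Shh protein binding to compounds spotted on small-molecule microarray slides; score combines spot fluorescence intensity with signal-to-noise across triplicate slides.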 Particulars: 635 nm fluorescence, higher = more signal.

Sequence of Streptavidin (Streptomyces avidinii) (P22629 whole entry, looked up): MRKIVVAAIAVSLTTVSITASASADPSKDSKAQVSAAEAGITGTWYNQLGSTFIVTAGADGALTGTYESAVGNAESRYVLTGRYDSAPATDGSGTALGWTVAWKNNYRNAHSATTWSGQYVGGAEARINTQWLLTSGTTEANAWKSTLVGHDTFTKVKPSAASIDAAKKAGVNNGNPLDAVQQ
Sequence of Fibroblast growth factor 2 (Homo sapiens) (P09038 whole entry, looked up): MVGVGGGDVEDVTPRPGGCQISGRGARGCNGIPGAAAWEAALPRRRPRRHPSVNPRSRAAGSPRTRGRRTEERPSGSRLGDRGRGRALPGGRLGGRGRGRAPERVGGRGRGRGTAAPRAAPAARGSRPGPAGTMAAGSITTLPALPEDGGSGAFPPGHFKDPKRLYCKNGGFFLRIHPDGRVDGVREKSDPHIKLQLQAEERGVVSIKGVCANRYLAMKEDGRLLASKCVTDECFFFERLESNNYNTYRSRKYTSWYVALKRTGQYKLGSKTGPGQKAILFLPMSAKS
Sequence of Luciferin 4-monooxygenase (Photinus pyralis) (P08659 whole entry, looked up): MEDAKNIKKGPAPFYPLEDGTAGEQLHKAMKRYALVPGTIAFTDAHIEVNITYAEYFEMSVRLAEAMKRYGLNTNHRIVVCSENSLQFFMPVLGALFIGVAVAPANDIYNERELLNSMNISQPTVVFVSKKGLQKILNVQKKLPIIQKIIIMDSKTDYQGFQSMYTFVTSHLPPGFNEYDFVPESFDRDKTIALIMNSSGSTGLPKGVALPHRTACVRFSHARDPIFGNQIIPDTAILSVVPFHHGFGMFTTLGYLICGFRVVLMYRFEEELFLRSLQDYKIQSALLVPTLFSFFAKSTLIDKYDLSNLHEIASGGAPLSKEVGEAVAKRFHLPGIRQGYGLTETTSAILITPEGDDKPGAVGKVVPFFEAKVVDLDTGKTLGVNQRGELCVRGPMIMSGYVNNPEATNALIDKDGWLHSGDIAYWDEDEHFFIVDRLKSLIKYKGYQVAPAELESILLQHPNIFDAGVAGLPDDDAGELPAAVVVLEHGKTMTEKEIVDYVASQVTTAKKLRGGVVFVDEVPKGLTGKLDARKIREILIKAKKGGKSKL

Turning to `C[C@]1(C(=O)NCCN2CCOCC2)c2ccccc2C(=O)N(Cc2cc(F)cc(C(F)(F)F)c2)[C@H]1c1ccc(CO)cc1`, the composite z-score in [1] is 3.12; in assay [2] it was 0.917; in assay [3], 0.746; in assay [4], 0.91; in assay [5], 0.89; in assay [6], -0.0787. Besides, the composite z-score in the assay with Lefty1 is 0.443; in [8], 0.294; in assay [10], -0.187; in assay [15] it was 0.0519; in assay [16], 0.027; with Torsin-1A (Homo sapiens) [17], 1.82. The composite z-score in the assay with Torsin-1A (Homo sapiens) [18] stood at 1.84; in assay [19], 1.86. In addition, the z-score in assay [7] was 0.815; in assay [9] it was 1.05 (inactive); in [11], -1.39 (inactive); in assay [12] it was -1.32 (inactive); in assay [13], -0.385 (inactive); in [14] it was -0.909 (inactive).

In the case of `[N-]=[N+]=Nc1ccccc1C[C@]1(C(=O)O)N=C(c2ccc(OCCCO)cc2)O[C@H]1c1ccccc1N=[N+]=[N-]`, the composite z-score in assay [1] came to 1.45; in [2], 1.21; in assay [3], 0.507; in assay [4], 0.986; in assay [5] it was 0.945; in assay [6] it was 0.0923. The composite z-score was -0.676 in the assay with Lefty1; 1.25 in [8]; 0.0284 in assay [10]; 1.58 in [15]; 0.362 in [16]; 0.327 in the assay with Torsin-1A (Homo sapiens) [17]. Further, the composite z-score with Torsin-1A (Homo sapiens) [18] was 0.241; in assay [19] it was -0.0242. Further, the z-score in [7] is 0.64; in assay [9] it was -5.36 (inactive); in assay [11], -1.26 (inactive); in assay [12], 0.0243 (inactive); in assay [13], 0.274 (inactive); in [14] it was -1.65 (inactive).

Turning to `O=C1C2C=CC(C(O)c3ccc(I)cc3)N(Nc3ccccc3)C2C(=O)N1c1ccccc1` (stereo not given), the composite z-score in assay [1] was found to be 1.45; in [2] it was 1.19; in assay [3] it was 0.83; in assay [4] it was 0.907; in assay [5], 0.862; in assay [6], 0.0891. The composite z-score was -0.358 with Lefty1; 1.44 in assay [8]; 0.478 in [10]; 1.88 in assay [15]; 0.151 in assay [16]; -0.087 in the assay with Torsin-1A (Homo sapiens) [17]. Also, the composite z-score in the assay with Torsin-1A (Homo sapiens) [18] is 0.36; in [19], 0.0756. Besides, the z-score is -0.0457 in assay [7]; -0.102 (inactive) in assay [9]; -0.167 (inactive) in [11]; -0.379 (inactive) in [12]; -0.522 (inactive) in [13]; 0.32 (inactive) in assay [14].

As for `CCN(CC)c1ccc(N2CC=CC34O[C@@H]5/C=C\CCC(C)OC(=O)C5[C@H]3C(=O)N(C(C)CO)[C@@H]4C2=O)cc1` (stereo not given in full), the composite z-score in [1] is -0.361; in [2], -0.935; in assay [3], 0.212; in [4], -0.145; in assay [5], 0.565; in [6], -0.0619. In addition, the composite z-score is 0.321 in the assay on Lefty1; -0.663 in assay [8]; -0.0075 in assay [10]; -0.417 in [15]; -0.0986 in assay [16]; -0.0697 with Torsin-1A (Homo sapiens) [17]. Moreover, the composite z-score in the assay with Torsin-1A (Homo sapiens) [18] was -0.116; in assay [19], 0.808. The z-score in assay [7] was 0.723; in assay [9], -1.5 (inactive); in assay [11] it was 0.269 (inactive); in assay [12], 0.515 (inactive); in assay [13], 0.87 (inactive); in assay [14], 0.46 (inactive).

As to `CCCCC(=O)N(CCN1CCOCC1)[C@@H]1CC(C(=O)NCCO)=C[C@H](Oc2c(I)cc(CO)cc2OC)[C@H]1O`, the composite z-score was 0.438 in assay [1]; 0.358 in assay [2]; -0.444 in assay [3]; -0.0237 in [4]; 0.328 in assay [5]; 0.902 in assay [6]. Besides, the composite z-score with Lefty1 is 0.612; in assay [8] it was 0.0626; in [10], -0.0408; in assay [15], -0.0538; in assay [16], -0.253; with Torsin-1A (Homo sapiens) [17], 0.314. Besides, the composite z-score in the assay with Torsin-1A (Homo sapiens) [18] is -0.0203; in assay [19] it was 0.655. Besides, the z-score in [7] was 0.809; in assay [9], -0.658 (inactive); in assay [11], 0.0643 (inactive); in assay [12] it was -0.141 (inactive); in assay [13], 1.4 (inactive); in [14], -1.19 (inactive).

These data come from PubChem BioAssay.
